Results taken from PubChem BioAssay (NCI).
About 83,000 compounds went through this panel and 20% of them were active in at least one assay; those are over-represented in the sample as a whole.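 Note: values are percent growth. 100 is the growth of untreated cells, values between 100 and 0 indicate rising inhibition; between -100 and 0 indicates cell death.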 Active and inactive are the calls of the source. Rule for the calls: active = growth percent below 10; inactive = the rest.

Tested on: HOP-92 NSCLC
Experiment: NCI-60 one-dose screen, 48 h (100 = growth as untreated, 0 = no growth, -100 = all killed)
Settings: 10 µM unless noted

| SMILES | growth |
| --- | --- |
| C[C@H](c1nc2ccc(C#N)cc2[nH]1)[C@H]1CC[C@H]2[C@@H]3CCC4=CC(=O)CC[C@]4(C)[C@H]3CC[C@]12C | -9.25% (active) |
| O=c1cc(C(F)(F)F)c2cc(-c3cc4ccccc4c(=O)o3)c(O)cc2o1 | -0.397% (active) |
| Nc1ccc(-c2ccncc2)cc1NC(=O)N1CCCC1 | 104% (inactive) |
| COc1cccc(-c2cn3nc(-c4cn(C)c5ccccc45)sc3n2)c1 | 81.8% (inactive) |
| CC(C)(C)c1ccc(S(=O)(=O)Oc2ccc(-c3sc4cc(OS(=O)(=O)c5ccc(C(C)(C)C)cc5)ccc4c3C(=O)c3ccc(OCCN4CCCCC4)cc3)cc2)cc1 | 84.4% (inactive) |
| CCN(CC)CCn1c2ccc(OC)cc2c2sc3cc(O)ccc3c(=O)c21 | 61.8% (inactive) |
| C=C1C(=O)O[C@H]2[C@H]1CC/C(COC(=O)NCc1ccc(Cn3c(=O)sn(-c4ccc(I)cc4)c3=O)cc1)=C\CC[C@@]1(C)O[C@@H]21 | 54.9% (inactive) |
| O=C(Nc1nc(Cl)nc(Nc2ccc(N3CCOCC3=O)cc2)n1)c1ccc(Cl)s1 | 80.2% (inactive) |
| COc1cc(OC)c2c(=O)c3c(CC=C(C)C)cc(OC)c(O)c3oc2c1 | 77% (inactive) |
| O=S(=O)(Nc1cc(Sc2nc3ccccc3s2)c(O)c2ccccc12)c1ccc2ccccc2c1 | 109% (inactive) |
| Nc1cccc(-c2ccc(COc3ccc(CC4SC(=O)NC4=O)cc3)cc2)c1 (configuration not stated) | 42.3% (inactive) |
| COc1ccc(-c2nc(SCC(=O)Nc3nc4ccc(C)cc4s3)[nH]c(=O)c2C#N)cc1OC | 102% (inactive) |
